Measured values taken from PubChem BioAssay AID1159580 (chemical genetic matrix, 2015).
In all, about 5,500 compounds went through this assay and about 2,000 (36%) were called active. Inconclusive results (about 18%) are left out. Cut-off read from the data, not from the text of the source: active = normalized growth mostly below about 0.91 (no sharp cut-off); inconclusive = no clear call, values can overlap the other calls; inactive = mostly above about 0.92. Some of the results follow.

Experiment: chemical genetic growth profiling, strain panel (AID 1159580);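 note: tested at 20 µM; growth read once vehicle control cultures reached saturation at 30 °C; 1 = growth at the plate median or of vehicle wells; lower values mean less growth of the strain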
Conditions: S. cerevisiae deletion strains, growth OD

Measured: normalized growth

COc1cc2c(cc1OC)C1C(=O)c3ccc4c(c3OC1CO2)CCC(C)(C)O4 (stereo not drawn)
inactive: locus YBR021W, strain FUR4, hits give low values 0.985 | locus YBR229C, strain ROT2, hits give low values 1 | locus YCL029C, strain bik1, hits give low values 1.04 | locus YDL035C, strain GPR1, hits give low values 1.01 | locus YDL074C, strain BRE1, hits give low values 0.993 | locus YDL101C, strain DUN1, hits give low values 0.997 | locus YDL185W, strain tfp1, hits give low values 1.03 | locus YDL192W, strain arf1, hits give low values 1.01 | locus YDR101C, strain arx1, hits give low values 0.997 | locus YDR162C, strain NBP2, hits give low values 1.03 | locus YDR318W, strain mcm21, hits give low values 1.01 | locus YDR388W, hits give low values 1 | locus YDR502C, strain sam2, hits give low values 1.02 | locus YEL061C, strain CIN8, hits give low values 1 | locus YER110C, hits give low values 1.02 | locus YER155C, strain BEM2, hits give low values 0.996 | locus YER167W, strain BCK2, hits give low values 0.999 | locus YGL078C, strain dbp3, hits give low values 1.03 | locus YGL086W, strain mad1, hits give low values 1.02 | locus YGL248W, strain PDE1, hits give low values 0.99 | locus YGR078C, strain PAC10, hits give low values 0.996 | locus YGR135W, strain pre9, hits give low values 1.02 | locus YGR252W, strain gcn5, hits give low values 0.957 | locus YHR030C, strain SLT2, hits give low values 1.01 | locus YHR079C, strain IRE1 (second series), hits give low values 1 | locus YHR094C, strain hxt1, hits give low values 1.02 | locus YHR129C, strain ARP1, hits give low values 1.01 | locus YHR200W, strain rpn10, hits give low values 1 | locus YIL066C, strain RNR3, hits give low values 1 | locus YIL073C, strain SPO22, hits give low values 1.02 | locus YIL125W, strain kgd1, hits give low values 1.02 | locus YIR030C, strain dcg1, hits give low values 1 | locus YJL095W, strain BCK1, hits give low values 1.01 | locus YJL134W, strain LCB3, hits give low values 0.996 | locus YJL168C, strain set2, hits give low values 1 | locus YJL187C, strain SWE1 (second series), hits give low values 0.999 | locus YJR043C, strain POL32, hits give low values 1.01 | locus YKL009W, strain mrt4, hits give low values 1.03 | locus YKL068W, hits give low values 1 | locus YKL085W, strain MDH1 (second series), hits give low values 1.01 | locus YKL085W, strain MDH1, hits give low values 1.01 | locus YKR001C, strain vps1, hits give low values 0.994 | locus YLR039C, strain RIC1, hits give low values 1.01 | locus YLR058C, strain SHM2, hits give low values 0.999 | locus YLR102C, strain apc9, hits give low values 1.01 | locus YLR262C, strain YPT6, hits give low values 1.04 | locus YLR268W, strain sec22, hits give low values 1.02 | locus YLR330W, strain CHS5, hits give low values 1.01 | locus YLR342W, strain FKS1 (second series), hits give low values 1 | locus YLR371W, strain rom2, hits give low values 1.01 | locus YLR418C, strain cdc73, hits give low values 1 | locus YML016C, strain PPZ1, hits give low values 1 | locus YML032C, strain rad52, hits give low values 1.02 | locus YML124C, strain tub3, hits give low values 1 | locus YMR078C, strain ctf18, hits give low values 0.997 | locus YMR223W, strain ubp8, hits give low values 0.999 | locus YMR263W, strain SAP30, hits give low values 0.998 | locus YMR307W, strain GAS1, hits give low values 1 | locus YNL067W, strain RPL9B, hits give low values 0.993 | locus YNL128W, strain TEP1, hits give low values 1.03 | locus YNL153C, strain GIM3, hits give low values 1.02 | locus YNL233W, strain BNI4, hits give low values 0.982 | locus YNL250W, strain rad50, hits give low values 1.02 | locus YNL271C, strain bni1, hits give low values 1.03 | locus YNL298W, strain CLA4, hits give low values 1.01 | locus YNL307C, strain MCK1, hits give low values 1 | locus YNL322C, strain KRE1, hits give low values 1 | locus YNR052C, strain pop2, hits give low values 1.02 | locus YOL006C, strain TOP1, hits give low values 0.984 | locus YOL012C, strain htz1 1.01 | locus YOL147C, strain pex11, hits give low values 1 | locus YOR061W, strain CKA2, hits give low values 1.01 | locus YOR069W, strain VPS5, hits give low values 1 | locus YOR136W, strain idh2, hits give low values 1.02 | locus YOR144C, strain elg1, hits give low values 1.01 | locus YOR184W, strain ser1, hits give low values 1.02 | locus YOR316C, strain cot1, hits give low values 1.01 | locus YPL241C, strain CIN2, hits give low values 0.993 | locus YPR119W, strain clb2, hits give low values 1.02 | locus YPR141C, strain kar3, hits give low values 1.01 | locus YPR163C, strain tif3, hits give low values 1.01 | locus YPR167C, strain met16, hits give low values 1 | strain wtn01, hits give low values 1.02
